{"source": "PubChem BioAssay (Tox21)", "note": "Results filed as inconclusive are left out. The source holds several records for some structures; these can differ, active in one and inactive in another. The source made the active and inactive calls. Calls come from the whole dose curve. % is set by controls: 0 for no effect and ±100 for the full control effect; potency is the fitted concentration of half-maximal effect."}
{"biological_target": "5-hydroxytryptamine receptor 2A (Homo sapiens) (UniProt P28223)", "sequence (P28223 whole entry, looked up)": "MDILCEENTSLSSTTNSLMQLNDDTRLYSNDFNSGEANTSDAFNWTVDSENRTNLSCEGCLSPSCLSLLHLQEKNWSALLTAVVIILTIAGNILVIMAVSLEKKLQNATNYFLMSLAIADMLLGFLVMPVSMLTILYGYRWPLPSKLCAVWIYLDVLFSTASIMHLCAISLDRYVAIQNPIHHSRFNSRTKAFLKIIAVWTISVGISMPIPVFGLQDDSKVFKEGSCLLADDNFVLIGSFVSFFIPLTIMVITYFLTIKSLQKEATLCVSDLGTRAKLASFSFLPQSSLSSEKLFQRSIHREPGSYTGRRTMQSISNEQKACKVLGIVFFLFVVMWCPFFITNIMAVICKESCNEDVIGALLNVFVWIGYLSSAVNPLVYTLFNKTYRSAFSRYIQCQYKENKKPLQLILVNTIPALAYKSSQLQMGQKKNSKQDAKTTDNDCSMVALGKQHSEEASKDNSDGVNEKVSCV", "experiment": "5-hydroxytryptamine receptor 2A (HTR2A) small molecule agonists, cell-based qHTS assay (AID 1963587); note: nearly all actives have a fitted effect of over 30% in size", "conditions": "HTR2A-CHO cells, calcium flux fluorescence, agonist mode; series mostly up to 76.8 µM; activation: at the top concentration", "method_in_brief": "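HTR2A-CHO cells, plated 18 h at 37 C/5% CO2, dye-loaded 1 h at 37 C; compounds in DMSO added by pin tool (agonist mode). Intracellular calcium flux read as kinetic fluorescence on FDSS over 2 min at 1 s intervals.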"}
{"molecule": "N#CCCO", "activation": "-0.402% (inactive)"}
{"molecule": "C=CCSSCC=C", "activation": "1.92% (inactive)"}
{"molecule": "N#Cc1ccc(Cl)cc1", "activation": "-2.62% (inactive)"}
{"molecule": "C=CCc1cc(OC)c2c(c1)OCO2", "activation": "-1.76% (inactive)"}
{"molecule": "c1ccc(-c2cccc(-c3ccccc3)c2)cc1", "Potency": "inactive"}
{"molecule": "c1ccc(NNc2ccccc2)cc1", "Potency": "inactive"}
{"molecule": "O=c1[nH]c2ccccc2n1C1CCN(CCCC(c2ccc(F)cc2)c2ccc(F)cc2)CC1", "Potency": "inactive"}
{"molecule": "CCCCCCCCCCn1cc[n+](C)c1", "Potency": "inactive"}
{"molecule": "OCCSSCCO", "activation": "-3.27% (inactive)"}
{"molecule": "CCN", "activation": "-0.131% (inactive)"}
{"molecule": "N#Cc1ccc(O)cc1", "activation": "-0.827% (inactive)"}
{"molecule": "O=NN(c1ccccc1)c1ccccc1", "Potency": "inactive"}
{"molecule": "COC(=O)Nc1cccc(OC(=O)Nc2cccc(C)c2)c1", "Potency": "inactive"}
{"molecule": "CC(Br)C(=O)O", "note": "(stereo not given)", "Potency": "inactive"}
{"molecule": "O=S1OCC2C(CO1)C1(Cl)C(Cl)=C(Cl)C2(Cl)C1(Cl)Cl", "note": "(stereo not given)", "Potency": "43.7 µM (active) and inactive"}
{"molecule": "ClC1=C(Cl)C2(Cl)C3C(Cl)C(Cl)CC3C1(Cl)C2(Cl)Cl", "note": "(stereo not given)", "Potency": "inactive"}
{"molecule": "ClC(Cl)(Cl)Br", "Potency": "inactive"}
{"molecule": "CCN(CC)Cc1nccn1-c1ccc([N+](=O)[O-])cc1C(=O)c1ccccc1Cl", "activation": "-9.45% [at 35.6 µM] (inactive)"}
{"molecule": "Cl/C=C/CCl", "activation": "-0.0829% (inactive)"}
{"molecule": "CCCCCCCCSC(=O)Oc1cc(Cl)nnc1-c1ccccc1", "activation": "-0.228% (inactive)"}
{"molecule": "Cc1ccc(N)cc1N", "Potency": "inactive"}
{"molecule": "[O-][Cl+]O", "activation": "0.015% (inactive)"}
{"molecule": "OCCOc1ccccc1", "Potency": "inactive"}
{"molecule": "CC(C)Nc1ccc(Nc2ccccc2)cc1", "activation": "19.2% (inactive)"}
{"molecule": "O=C(CCN1CC1)OCC(CO)(COC(=O)CCN1CC1)COC(=O)CCN1CC1", "activation": "2.53% (inactive)"}
{"molecule": "CC(C)(C)C(O)(CCc1ccc(Cl)cc1)Cn1cncn1", "note": "(stereo not given)", "activation": "3.46% (inactive)"}
{"molecule": "CC1COC2(c3ccccc3Cl)c3cc(Cl)ccc3NC(=O)CN12", "note": "(stereo not given)", "activation": "11.9% [at 35.6 µM] (inactive)"}
{"molecule": "CC(C)(C)OOC(C)(C)CCC(C)(C)OOC(C)(C)C", "activation": "4.37% (inactive)"}
{"molecule": "N#CC(c1ccccc1)c1ccccc1", "Potency": "inactive"}
{"molecule": "O=C(Cl)OCCOCCOC(=O)Cl", "activation": "-0.721% (inactive)"}
{"molecule": "CCN(CC)C(=O)C(C)Oc1cccc2ccccc12", "note": "(stereo not given)", "Potency": "inactive"}
{"molecule": "CCN(CCO)CCO", "activation": "1.96% (inactive)"}
{"molecule": "O=C(NCO)NCO", "activation": "-0.0357% (inactive)"}
{"molecule": "Nc1c(Br)cc([N+](=O)[O-])cc1[N+](=O)[O-]", "activation": "-0.559% (inactive)"}
{"molecule": "Cc1cccc(N)c1N", "activation": "17.8% (inactive)"}
{"molecule": "CC(C)C(=O)OCC(C)(C)C(OC(=O)C(C)C)C(C)C", "note": "(stereo not given)", "Potency": "inactive"}
{"biological_target": "Muscarinic acetylcholine receptor M1 (Homo sapiens) (UniProt P11229)", "sequence (P11229 whole entry, looked up)": "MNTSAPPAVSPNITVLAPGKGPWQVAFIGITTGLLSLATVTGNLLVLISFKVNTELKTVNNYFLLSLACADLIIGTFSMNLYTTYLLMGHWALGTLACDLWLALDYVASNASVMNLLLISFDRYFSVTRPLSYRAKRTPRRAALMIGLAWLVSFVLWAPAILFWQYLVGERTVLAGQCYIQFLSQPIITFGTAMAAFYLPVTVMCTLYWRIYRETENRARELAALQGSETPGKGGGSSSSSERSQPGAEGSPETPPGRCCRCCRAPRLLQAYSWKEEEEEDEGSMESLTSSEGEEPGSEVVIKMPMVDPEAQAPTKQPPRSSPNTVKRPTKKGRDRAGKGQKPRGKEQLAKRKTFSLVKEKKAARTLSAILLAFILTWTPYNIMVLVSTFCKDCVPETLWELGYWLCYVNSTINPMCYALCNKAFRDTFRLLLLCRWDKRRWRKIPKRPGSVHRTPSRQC", "experiment": "Cholinergic receptor muscarinic 1 (CHRM1) small molecule antagonists, cell-based qHTS assay (AID 1963588); note: nearly all actives have a fitted effect of over 40% in size", "conditions": "CHRM1-CHO antagonist mode, calcium flux fluorescence; series mostly up to 61.5 µM; activity, negative = inhibition: at the top concentration", "method_in_brief": "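CHRM1-CHO calcium-flux assay, antagonist mode. Cells were seeded 18 h, dye-loaded 1 h at 37 C and given compound for 5 min at RT, then acetylcholine was added at 50nM. FDSS fluorescence was read 3 min; 15 concentrations, three runs.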"}
{"molecule": "N#CCCO", "activity, negative = inhibition": "-19.3% (inactive)"}
{"molecule": "C=CCSSCC=C", "activity, negative = inhibition": "-6.21% (inactive)"}
{"molecule": "N#Cc1ccc(Cl)cc1", "activity, negative = inhibition": "15.3% (inactive)"}
{"molecule": "C=CCc1cc(OC)c2c(c1)OCO2", "activity, negative = inhibition": "9.3% (inactive)"}
{"molecule": "c1ccc(-c2cccc(-c3ccccc3)c2)cc1", "Potency": "inactive"}
{"molecule": "O=c1[nH]c2ccccc2n1C1CCN(CCCC(c2ccc(F)cc2)c2ccc(F)cc2)CC1", "activity, negative = inhibition": "-0.537% (inactive)"}
{"molecule": "OCCSSCCO", "activity, negative = inhibition": "5.45% (inactive)"}
{"molecule": "CCN", "activity, negative = inhibition": "-8.88% (inactive)"}
{"molecule": "N#Cc1ccc(O)cc1", "activity, negative = inhibition": "-5.48% (inactive)"}
{"molecule": "NCCOS(=O)(=O)O", "activity, negative = inhibition": "-10.5% (inactive)"}
{"molecule": "O=NN(c1ccccc1)c1ccccc1", "Potency": "inactive"}
{"molecule": "COC(=O)Nc1cccc(OC(=O)Nc2cccc(C)c2)c1", "Potency": "inactive"}
{"molecule": "CC(Br)C(=O)O", "note": "(stereo not given)", "Potency": "inactive"}
{"molecule": "O=S1OCC2C(CO1)C1(Cl)C(Cl)=C(Cl)C2(Cl)C1(Cl)Cl", "note": "(stereo not given)", "Potency": "37.5 µM (active) and inactive"}
{"molecule": "ClC1=C(Cl)C2(Cl)C3C(Cl)C(Cl)CC3C1(Cl)C2(Cl)Cl", "note": "(stereo not given)", "Potency": "inactive"}
{"molecule": "ClC(Cl)(Cl)Br", "Potency": "inactive"}
{"molecule": "CCN(CC)Cc1nccn1-c1ccc([N+](=O)[O-])cc1C(=O)c1ccccc1Cl", "activity, negative = inhibition": "-16.4% [at 28.3 µM] (inactive)"}
{"molecule": "Cl/C=C/CCl", "activity, negative = inhibition": "0.686% (inactive)"}
{"molecule": "CCCCCCCCSC(=O)Oc1cc(Cl)nnc1-c1ccccc1", "activity, negative = inhibition": "-1.82% (inactive)"}
{"molecule": "Cc1ccc(N)cc1N", "Potency": "inactive"}
{"molecule": "[O-][Cl+]O", "activity, negative = inhibition": "-9.12% (inactive)"}
{"molecule": "OCCOc1ccccc1", "Potency": "inactive"}
{"molecule": "CC(C)Nc1ccc(Nc2ccccc2)cc1", "Potency": "11.9 µM (active)"}
{"molecule": "O=C(CCN1CC1)OCC(CO)(COC(=O)CCN1CC1)COC(=O)CCN1CC1", "activity, negative = inhibition": "5.68% (inactive)"}
{"molecule": "CC1COC2(c3ccccc3Cl)c3cc(Cl)ccc3NC(=O)CN12", "note": "(stereo not given)", "activity, negative = inhibition": "1.45% [at 28.3 µM] (inactive)"}
{"molecule": "CC(C)(C)OOC(C)(C)CCC(C)(C)OOC(C)(C)C", "activity, negative = inhibition": "1.28% (inactive)"}
{"molecule": "N#CC(c1ccccc1)c1ccccc1", "Potency": "inactive"}
{"molecule": "O=C(Cl)OCCOCCOC(=O)Cl", "activity, negative = inhibition": "2.51% (inactive)"}
{"molecule": "CCN(CC)C(=O)C(C)Oc1cccc2ccccc12", "note": "(stereo not given)", "Potency": "inactive"}
{"molecule": "CCN(CCO)CCO", "activity, negative = inhibition": "2.08% (inactive)"}
{"molecule": "O=C(NCO)NCO", "activity, negative = inhibition": "-2.85% (inactive)"}
{"molecule": "Nc1c(Br)cc([N+](=O)[O-])cc1[N+](=O)[O-]", "activity, negative = inhibition": "9.59% (inactive)"}
{"molecule": "Cc1cccc(N)c1N", "Potency": "inactive"}
{"molecule": "CC(C)C(=O)OCC(C)(C)C(OC(=O)C(C)C)C(C)C", "note": "(stereo not given)", "Potency": "inactive"}
